TcdB GH inh – TcdB glycohydrolase inhibitors, primary screen, biochemical, single point, plate reader; actives 0.24% (n = 350,000); TcdB glycohydrolase enzymatic assay; inhibition, % at 9.99 µM; in the data active = inhibition above about 10%
Target sequence (P18177 whole entry, looked up): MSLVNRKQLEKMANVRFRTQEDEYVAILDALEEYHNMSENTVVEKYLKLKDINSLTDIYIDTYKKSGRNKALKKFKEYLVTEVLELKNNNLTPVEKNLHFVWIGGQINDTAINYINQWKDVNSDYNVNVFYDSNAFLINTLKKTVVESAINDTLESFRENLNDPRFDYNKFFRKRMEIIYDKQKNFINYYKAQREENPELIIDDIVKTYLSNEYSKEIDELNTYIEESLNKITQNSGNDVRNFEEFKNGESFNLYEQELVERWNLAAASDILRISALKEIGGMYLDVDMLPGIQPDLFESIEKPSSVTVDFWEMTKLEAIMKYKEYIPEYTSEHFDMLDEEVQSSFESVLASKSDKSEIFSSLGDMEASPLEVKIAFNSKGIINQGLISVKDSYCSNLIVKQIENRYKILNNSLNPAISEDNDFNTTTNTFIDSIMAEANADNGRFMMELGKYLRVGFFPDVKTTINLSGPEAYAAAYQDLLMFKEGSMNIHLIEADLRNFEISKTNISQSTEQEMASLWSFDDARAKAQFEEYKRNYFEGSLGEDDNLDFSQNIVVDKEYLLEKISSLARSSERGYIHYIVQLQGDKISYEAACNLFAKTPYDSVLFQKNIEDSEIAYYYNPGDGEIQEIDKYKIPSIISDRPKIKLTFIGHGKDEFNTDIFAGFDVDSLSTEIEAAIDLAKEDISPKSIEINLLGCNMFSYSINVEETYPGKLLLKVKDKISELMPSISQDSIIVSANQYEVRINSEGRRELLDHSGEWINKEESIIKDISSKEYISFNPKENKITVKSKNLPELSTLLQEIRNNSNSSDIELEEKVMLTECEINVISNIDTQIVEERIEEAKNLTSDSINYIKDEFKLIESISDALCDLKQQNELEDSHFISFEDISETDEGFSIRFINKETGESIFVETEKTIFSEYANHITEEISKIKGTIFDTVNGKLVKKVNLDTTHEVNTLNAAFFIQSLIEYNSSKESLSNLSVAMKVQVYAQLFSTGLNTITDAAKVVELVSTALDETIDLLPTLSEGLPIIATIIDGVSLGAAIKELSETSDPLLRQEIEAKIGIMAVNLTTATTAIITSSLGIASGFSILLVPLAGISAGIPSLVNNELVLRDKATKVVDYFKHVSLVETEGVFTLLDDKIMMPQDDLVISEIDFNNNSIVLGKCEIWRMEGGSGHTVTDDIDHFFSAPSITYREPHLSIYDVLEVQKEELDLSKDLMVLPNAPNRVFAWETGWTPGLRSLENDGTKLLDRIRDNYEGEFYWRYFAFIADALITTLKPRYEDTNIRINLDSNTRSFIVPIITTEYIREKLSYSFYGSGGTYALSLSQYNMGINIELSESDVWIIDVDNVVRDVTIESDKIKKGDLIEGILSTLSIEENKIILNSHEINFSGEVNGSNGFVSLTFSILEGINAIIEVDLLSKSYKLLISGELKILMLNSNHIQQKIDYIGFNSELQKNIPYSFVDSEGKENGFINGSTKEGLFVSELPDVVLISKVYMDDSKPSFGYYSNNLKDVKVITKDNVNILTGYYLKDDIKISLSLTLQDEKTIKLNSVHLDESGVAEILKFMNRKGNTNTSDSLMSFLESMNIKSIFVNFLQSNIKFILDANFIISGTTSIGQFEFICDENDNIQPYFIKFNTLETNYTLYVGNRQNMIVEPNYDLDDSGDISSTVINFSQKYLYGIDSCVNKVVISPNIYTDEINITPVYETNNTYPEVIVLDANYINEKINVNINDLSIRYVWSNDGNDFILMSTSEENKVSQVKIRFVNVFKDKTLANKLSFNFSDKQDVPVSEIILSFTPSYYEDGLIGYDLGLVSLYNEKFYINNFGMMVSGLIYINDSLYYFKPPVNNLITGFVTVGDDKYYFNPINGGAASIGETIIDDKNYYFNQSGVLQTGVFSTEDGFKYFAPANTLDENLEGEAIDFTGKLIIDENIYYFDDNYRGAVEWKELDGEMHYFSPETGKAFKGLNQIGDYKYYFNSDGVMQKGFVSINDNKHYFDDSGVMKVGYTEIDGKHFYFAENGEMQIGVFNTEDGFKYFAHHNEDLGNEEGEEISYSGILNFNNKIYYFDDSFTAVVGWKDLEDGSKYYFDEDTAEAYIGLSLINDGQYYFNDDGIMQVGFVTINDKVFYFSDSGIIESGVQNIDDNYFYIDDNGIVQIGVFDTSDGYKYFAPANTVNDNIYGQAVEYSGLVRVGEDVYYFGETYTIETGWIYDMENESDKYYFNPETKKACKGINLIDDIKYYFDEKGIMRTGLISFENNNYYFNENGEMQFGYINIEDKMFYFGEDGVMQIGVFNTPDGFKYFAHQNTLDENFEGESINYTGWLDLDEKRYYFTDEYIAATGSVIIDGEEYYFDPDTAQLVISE
FadD28 binding – inhibitors of FadD28 bisubstrate probe binding, primary screen, biochemical, fluorescence polarization, single point; AID 588549, 2011; inhibition, % at 12.5 µM; actives 0.22% (n = 360,000); in the data active = inhibition above about 8.5%, passing the limit was not always enough
BioA inh – M. tuberculosis BioA enzyme inhibitors, primary screen, biochemical, plate reader, single point, HTS; purified M. tuberculosis BioA enzyme; inhibition, % at 9.99 µM; actives 0.096% (n = 360,000); in the data active = inhibition above about 40%
Y pestis TopoI – Yersinia pestis topoisomerase I inhibitors, primary screen, biochemical, cleavage product accumulation, plate reader, single point | Y. pestis Topo-I cleavage product accumulation | DNA topoisomerase I (Yersinia pestis CO92) | AID 504884, 2011 | actives 0.064% (n = 360,000) | activity, % at 10 µM; in the data active = activity above about 50%, passing the limit was not always enough
BH1578 lux ind – inducers of Vibrio cholerae quorum light production without autoinducers, primary screen, BH1578 luxS cqsA deficient, single point; V. cholerae BH1578 lux reporter, luminescence, 6 h; activation, % at 18.7 µM; actives 0.16% (n = 350,000); AID 588436, 2011; in the data active = activation mostly above about 9.7%, no sharp cut-off
Numbers without * were called inactive; i = inactive; · = no result given; + = active, no number. This is a sample that favours compounds with a hit; in the whole collection about 0.61% have one here.

SMILES | TcdB GH inh | FadD28 binding | BioA inh | Y pestis TopoI | BH1578 lux ind
Cc1cccc(NC(=O)c2ccc(N3CCOCC3)c([N+](=O)[O-])c2)n1 | 13* | -1 | -2 | 5 | -1
CN1C(=O)c2cc(NC(=O)c3ccc(F)cc3)ccc2OC[C@H]2O[C@H](CC(=O)O)CC[C@@H]21 | 0 | · | 0 | · | ·
O=C(COC(=O)c1ccc(O)cc1O)Nc1cccc2ccccc12 | 7 | 12* | -1 | -2 | -6
C[C@@H]1C=C[C@](Cc2ccccc2)(C(=O)NCC2CC2)N1C(=O)c1ccccc1 | 11* | 0 | -1 | -5 | i
Cc1nn(Cc2ccccc2)c(Cl)c1/C=N/NC(=O)c1cccnc1 | 1 | -1 | 104* | 7 | -1
Cc1cc(N2CCCC2=O)cc(C)c1S(=O)(=O)Nc1c(C)nn(C)c1C | 42* | -2 | 2 | -4 | 0
COCC(=O)Nc1ccc2c(c1)C(=O)N(C)[C@@H]1CC[C@H](CC(=O)O)O[C@@H]1CO2 | · | · | 0 | · | ·
O=C(O)Cc1ccc(C(=O)c2ccccc2)s1 | · | 0 | 2 | -1 | i
CN1CC(=O)N/C1=N\C(=O)Nc1ccc(O)cc1 | 13* | -1 | 0 | 6 | i
Cc1ccc(S(=O)(=O)NC[C@H]2CC[C@@H]3[C@@H](CN3Cc3cc(-c4ccccc4)on3)O2)cc1 | 0 | · | · | · | ·
CCCSc1nnc(NC(=O)CSc2sc3c(O)cc(=O)[nH]c3c2C#N)s1 | -1 | 16* | -1 | -5 | 0
Nc1cc(=O)[nH]c(SCC(=O)Nc2cccnc2Cl)n1 | 1 | -1 | 0 | -13 | 0
CN1CCN(CC(=O)Nc2cc(N(C)C)nc3ccccc23)CC1 | 13* | -3 | · | -14 | i
O=C(C[C@H]1C[C@H]2c3cc(NC(=O)c4ccc5c(c4)OCO5)ccc3O[C@H]2[C@H](CO)O1)NCc1cc(F)ccc1F | -1 | · | 25 | · | ·
Cc1cccc(C(=O)OCC(=O)c2ccc3c(c2)NC(=O)CO3)c1 | 1 | -4 | · | -6 | -1
Cn1c(SCC(=O)c2ccccc2)nnc1C1COc2ccccc2O1 (stereo not given) | 1 | -1 | -1 | 8 | 0
O=C1CSC(=Nc2ccc(O)cc2)N1 | 15* | · | 0 | -6 | i
COc1ccc(C(=O)Nc2ccc3c(c2)C(=O)N(C)[C@@H]2CC[C@H](CC(=O)NCC4CC4)O[C@@H]2CO3)cc1 | 15* | · | -7 | · | ·
CCCC(=O)Nc1ccc2c(c1)OC[C@@H](C)N(C(=O)CN1CCOCC1)C[C@@H](C)[C@H](OC)CN(C)C2=O | 0 | · | -3 | · | ·
C[C@H]1CN([C@@H](C)CO)C(=O)Cc2cc(NC(=O)Nc3ccccc3)ccc2O[C@H]1CN(C)S(=O)(=O)c1cccs1 | -3 | · | -1 | · | ·
Cc1ccc(C(=O)OCC(=O)NCc2ccccc2)s1 | 0 | -3 | -1 | 5 | 0
CCc1sc(N(C(=O)Cc2ccccc2)c2ccccc2)nc1-c1ccccc1 | · | -1 | 0 | 7 | i
CCN(CC)CC(=O)NCC1(c2ccccc2)CCCC1 | 0 | 0 | · | 4 | -1
Cc1onc(-c2ccccc2Cl)c1C(=O)Nc1cnn(Cc2ccccc2)c1 | 13* | -1 | -1 | 4 | 0
CCCOC(=O)NC1CCS(=O)(=O)C1 (stereo not given) | · | -2 | -2 | 5 | 17*
SMILES | TcdB GH inh | FadD28 binding | BioA inh | Y pestis TopoI | BH1578 lux ind
CCc1cccc2c(C(=O)COC(=O)c3c(C)noc3C)c[nH]c12 | 1 | 1 | 1 | -4 | -2
Cc1cnc([N+](=O)[O-])n1CCOC(=O)NC(=O)c1ccccc1 | 0 | 0 | · | 4 | 0
COc1cccc(S(=O)(=O)Nc2ccc3c(c2)[C@H]2C[C@@H](CC(=O)NCc4cccc(F)c4)O[C@@H](CO)[C@H]2O3)c1 | 0 | · | 0 | · | ·
Cc1cc(OCCn2nc(C(=O)O)c3ccccc3c2=O)ccc1C(C)C | 1 | 0 | -2 | 83* | 0
COCC(=O)Nc1ccc2c(c1)C(=O)N(C)[C@@H]1CC[C@H](CC(=O)Nc3ccccc3)O[C@H]1CO2 | 0 | · | 11 | · | ·
COc1ccc(NS(=O)(=O)c2cc(N=Nc3c(O)[nH]c(=O)[nH]c3=O)ccc2Cl)cc1 | 11* | 3 | 1 | 2 | i
C/C(=N\Nc1cc(N2CCOCC2)ncn1)c1ccc(O)cc1 | 28* | 1 | 0 | 0 | i
CNC(C(=O)c1ccccc1)C(OC)c1cccc([N+](=O)[O-])c1 (stereo not given) | 21* | -3 | · | -3 | 0
Cc1cc(C)c2nc(C)cc(N/N=C/c3ccc(O)cc3)c2c1 | 16* | 1 | -2 | -5 | 1
CSc1ccc(/C=N/N2CCN(Cc3ccc(Cl)cc3)CC2)cc1 | 11* | -2 | 2 | -9 | i
CCCNC(=O)C[C@H]1CC[C@@H]2[C@@H](COc3ccc(NC(=O)c4ccc5c(c4)OCO5)cc3C(=O)N2C)O1 | 12* | · | 5 | · | ·
COc1c2ccc(C(=O)NCCCCc3ccccc3)cc2nn1C | 14* | -2 | -1 | 4 | 6
CC1=NN(c2cccc(C(=O)O)c2)C(=O)/C1=C\C=C\c1ccco1 | · | 11* | -1 | -11 | 1
CCC(=O)N1C[C@@H](O)COC[C@@H]2O[C@@H](CC(=O)N3CCCCC3)CC[C@H]21 | -1 | · | 1 | · | ·
Cc1ccc(NC(=O)C(C)N2C(=O)C3C4CC(C(Br)C4Br)C3C2=O)cc1 (stereo not given) | · | 0 | 1 | -10 | 38*
[N-]=[N+]=NCc1ccccc1C[C@]1(C(=O)N2CCCCC2)N=C(c2ccc(OCCCO)cc2)O[C@H]1c1ccccc1 | 0 | · | -2 | · | ·
C=CCn1c(SCC(=O)NCc2ccc3c(c2)OCO3)nc2scc(-c3ccccc3)c2c1=O | · | -4 | 0 | 2 | i
CC(=O)Nc1ccc2c(c1)C(=O)N(C)[C@H]1CC[C@H](CC(=O)NCc3ccccc3)O[C@H]1CO2 | -1 | · | 14 | · | ·
CC(C(=O)OCC(=O)c1c(N)n(C)c(=O)n(C)c1=O)N1C(=O)c2ccccc2C1=O (stereo not given) | 14* | -3 | 2 | 2 | i
C[C@H]1CCCCO[C@H](CN(C)CC2CC2)[C@@H](C)CN([C@@H](C)CO)C(=O)c2cc(NC(=O)c3ccncc3)ccc2O1 | -2 | · | 21 | · | ·
